Source: the supplement of paper PMC12632987
Whole data set: some 4,500 sequences, median “median log2 fold change of GCK-ALFA target abundance (FLAG IP / Myc IP barcode read proportion)” near 0.078, cut for the lowest 2% near -0.6. The full list was thinned out, with the lowest values kept by preference.

B1: GBRAP_84_7007 (protein)
chain: SREQEILEITNKILEKGSIELKKKLLTYLILKNENKAATLALNYLLEEDPEAAVEALDEATEAYEEGKEEEVRKELLELAKKEGEEVYALVEELLELIDE
B2: GBRAP_84_7006 (protein)
chain: EREEEIVKLTKEILEKGSIELKALLLTYLILKNENKAATLALNDLLKEDPEAAVEALDRATEAYEEGKEEEVEKELKEKAKKEGKEVAELVEKLIKLLEE
B3: GBRAP_84_7005 (protein)
chain: SREEEIVEITAEILEKASIETKALLLTYLILKNANKAATLALNDLLEEDPEAAVEALDRATEAYEEGKEEEVEKELLEKAKEEGEELAELVERLLELLKE
B4: GBRAP_166_4935 (protein)
chain: SLEKIYEETKKKVIELAKKALTADEEERIDLAIEIEELLKEAKEKGLTPEQLKEILLEALKELEEDPEVAEFLLRMILAASEMDEELQDVILEALEEFKK
B5: GBRAP_128_3437 (protein)
chain: AQEELLQEALELLDEIVESDVETAAELAKQLAELLGQLDEESRDEVVEYFEEKAKELTEEKLEAVADALREQVPQLDADTANAVNEMIVILGEQILELEE
B6: GBRAP_160_4322 (protein)
chain: KEELEELEKRIKEIAEEAKKMIKGQSAEEKITIVKVALGDIILEVESNPAVSDELEDKVAEIADAAEAYLDAHPDLSEEEVIALLEEAVKKILELIKEEK
B7: GBRAP_137_3640 (protein)
chain: MKVTIRVERHEDLVEITITVDDPEKAEEVAELITDLAVAHGALAISVEIKEDGTLEAVIWVPVERAEALIAAIVDALQSKFGATVTVEDLDTGEVRTYTP
B8: GBRAP_184_5202 (protein)
chain: AIVERTIEFENEEELKEKLKELLEELKGFKGTVYIHVEAPEITEEMAKLLIEFVKEIKENGYATEIIVDIEGEVSEEVRDLLLDEFAKIGAKVVIALSEE
B9: GBRAP_11_2682 (protein)
chain: RKEALERAAELAERAAELAERLLEEGVDNEELLEELRRALEELRRLVKEHLDEAHRTLVEIAEEELEEALADPENAAAHIERLLAAARVLRYNLEEELEE
B10: GBRAP_125_3139 (protein)
chain: MKAELLALAEALARALGYSEEEIAELRRLGEAHDPAQTIIAILLAEGFEELAELAREVLPKLTPEEIAELRALAESLRDKSREELRAALLAKLKELKAKQ
B11: GBRAP_128_3300 (protein)
chain: MDPALRAEVEALVETIRTGDPAARRAAAEALAALMGSVNDEDAEAIADIIEAAIPELSAEALEILADVLDAARPQLTPEKAALAADVASAALLAAEELAE
B12: GBRAP_52_6059 (protein)
chain: MEERIEELARRIAEAIAAGDLERALELLRRAIKELSVEEIRRMLELAAERVAKLGEEAHERFVELLEEAEELMKEAGISEEEAELIVGDAEAALARAVAA
B13: GBRAP_52_6154 (protein)
chain: MEERAREYAERFVAAVKAGDEEEARAIMEEIAATLDDEEIALFLEHVAELVAGLSPEDRERVVEAVLEFEDIAEAAGHDPELLSYHTARVAGAAYAALQA
B14: GBRAP_52_6153 (protein)
chain: ARERAREYAEAFVAAVKAGDEERARAIMEEIAATLNDEEIELFLEEVARLVEGLTPEERERVVEAVLEFEDIAVAAGHDEELLSYHTARVAGAAYDALQK
B15: GBRAP_52_6151 (protein)
chain: AAARAAAYAREFVAAVRAGDEEKARAIMKEIAATLDDEEIALFLREVARLVAGLSPEDRERVVEAVLEFEDIAVAAGHDEDILSYETARVAGAAYEALQR
B16: GBRAP_64_6479 (protein)
chain: NEEIEELLEELLEAARRLLALFERENPELAPEAQEIVDLLEEAKTASLEERLDLVLEVTDRLHALLRDPRVTPEQRDALLEALDLAMALAALLAEEVEKE
B17: GBRAP_80_6848 (protein)
chain: AEERLAAALAALEALLPEVAEEARELVALARELGVPDEEIAAFLEALNELAKLDPELAAELIREALEDMKELKEEGDSENALAVVRGYTGDALMAAEELE
B18: GBRAP_80_6856 (protein)
chain: AAAALAAALAALKALLPEVAEDAKEIVEIARELGVPDADIADLMEALAELAKVDPELAAELIKELLEELKEEKERGDAERALAVVRGYAGEALMLAEELE
B19: GBRAP_80_6846 (protein)
chain: AAARLAAELAALKALLPEVAEDAKEAVALARELGVPDADIADYLAALNELAKLDPELAAALLKELLADLREEKAEGDSENALAVVRGYTGEALMEAEELE
B20: GBRAP_166_4906 (protein)
chain: MKEEKIEELIERAEELIEELKEADEEEALELLIEIGEVLRELKELGASEEEILELVRRTLEAVKERGLSVRVAAGIIAEVADFDEEMREKLDEIAREVEA
B21: GBRAP_78_6635 (protein)
chain: EVEELIDKALEKVSEAAKAALKLPLDLRAEVLDELSDAAVELVEAEEGEDKEEELEEALEELEEALEIVEENDSPLTEEIKKLLEEAIELVKKAIEELKE
B22: GBRAP_52_6046 (protein)
chain: MEEEARKLAKELLELVLEGKEEEARKLAREIAETKNEEEILKIAEELAKLVLEGDKETAEAGIKAAEIMAEELEKAGRDEGLADLILATVYGAAYKRLQK
B23: GBRAP_160_4784 (protein)
chain: MERVEKVAKRFREAAKRALELSKGETAENRANIVDVELGSAILELEEEGLLNDEEEEVAAEVRDELVAEILANPNLTDEELKALLEKAVEELRKRLEELE
B24: GBRAP_160_4344 (protein)
chain: SEEKEKLLKFVDEEFEEAIELIKGESIEQRKVIISGTFGEILMELSESPIISDELEDEVREIEDELLEYLDKNPDLSEEEIKELIKEAREKVKEAIEKHT
B25: GBRAP_35_5576 (protein)
chain: EDKEMLLETVEDLAEATIEAIKEGDVDLAIALLKAFLRTAKLAVEELENDLEALEKIAELLKKVIEEIKKHLADNPEMQKLLKELEKLLKEVKEKAEKVK
B26: GBRAP_35_5577 (protein)
chain: EDEEMLLETVEDLAEATIEAIKEGNLDLAIALLKAFLRTAKIAIEDLKNNKEALEKIAELLEKVIEEIKKYLSDNPEVQELKKELEELLKEAKEKLKKVK
B27: GBRAP_52_5857 (protein)
chain: SSARMRALAEELLALRLAGKEEELEARVKELVATLSEEEILALLEELAALAKEADKEGAEAILDVAELLADEAEEAGFDEDELSYALAEVAAAAYKQLQK
B28: GBRAP_128_3469 (protein)
chain: MTEEAVERTRKILEEMKKASPEEARELFKELFEWLLTLPLEVVEAVVEEIEKHLPELSAEKLEILAEVADEAMPKATPEKAALLADLRSSALLEAEKLEE
B29: GBRAP_35_5506 (protein)
chain: DSMSTIADMLVATIDDTVLAIPDLDVETAVQISRQLIRSAREVAEDLKDDPEGLKRLRDSMERLRDALVKHYGDNPLAQEAIKEIDELIKELEERIKEAE
B30: GBRAP_128_3267 (protein)
chain: MNPEVVAYAEAFVEKLKAAGPEEAKKLADELMEKLKTMSLEEVEQFVEVLEKKLKELSVEKLEILADAARKHRDEFSPEKANLVAGLEVEALNEAVEKEE
B31: GBRAP_160_3969 (protein)
chain: SEEVEKLLKEIDEIFEEAKEMIVGESFENRLTIVRVAVGEVLLLLSENPLVSDEAEDKVDEIGDELIATIEANPDLTEEEIKELIDKAEEEIKKIIKEDA
B32: GBRAP_125_3096 (protein)
chain: HMEEILEALKLLAKALGFSEEEAEELARLAANSSVKQTLYALFAAEGYEELADLVEKLTEEQAKEVLLELAKWLKENPNASKEEVVKKAKELAKKALAKA
B33: GBRAP_160_4666 (protein)
chain: MEELEKLMKELEEIAKEAVEMTKGQSHEERVAIIRVMKGEIILELEESKIATDEVVDYADELGDELIAYVAANPDLTEEELQELLDKMLKEIEEKLKEEL
B34: GBRAP_128_3471 (protein)
chain: AVEEARKRTEEIMEKMKEANDEEFKKLAEELAEWLLTLPVEEVEAAVEVIKEHLPELSAEKLEILADVLDKAMPKATPEKAALFADVRSEALLLAEEKEE
B35: GBRAP_166_4959 (protein)
chain: SLEEVRARLEAALAAFEAEGASLSLEERRDRLVEIAELLGEAARAGLPREELLEAAVRLLLLARAAGLSPAFVEAALVNIAGLPVELVDEALARAEALAA
B36: GBRAP_26_5483 (protein)
chain: REREILDELEAKVKAILADEPAEVRAAVVAEAIDALIEFAEVVEANINDEEKIEKAKKEALEEMRKFLEDLGIPEDKREKVVKALAEALEKVEKAIKEEA
B37: GBRAP_160_4794 (protein)
chain: SERIEKVAEIFREEAERALEMARGETVEERVAIFDVELGSAIMEAIEEGLLNDEEEDIAIEVRDELVEEVRRNPELTEEELRELARRKIEELRERLEELE
B38: GBRAP_9_7151 (protein)
chain: MEELFKKVKEILEDAFEEVKEVVPEEVKPIVDEKREEVLKRLEELAKDPNVTKEELKEEAKELVDEFEEAIKEKVDEETAKMVEAIALTAKLEIEEVAEE
B39: GBRAP_160_4215 (protein)
chain: DEIVEKLVEIAREEFEEALELIEGESEEERRVILDVAVGNVILEASEIPGVTDEMEETVDRMSEELARELLEAAGESEEERRALIEERTEELRKELKKLA
B40: GBRAP_160_4218 (protein)
chain: MELVKKLVEIVREEFEEALELIEGESPEERRVILDVAVGNVILESMEIEGVTDEMEETVEEMSEELAEELLEAADESPEERRELIEERVEELEKELKKLE
B41: GBRAP_160_4217 (protein)
chain: MELVEKLVEIVREEFEEALELIEGESEEERRVILDVAVGNVILEAMEIPGVTDEMEEVVEEKSRELAEELLEARDKSEEERRKLIEERVEELREELEKLE
B42: GBRAP_160_4516 (protein)
chain: SPKLERIEKLVEEARERIIEVIDEGDVEAAITVAAVEFGEVIMEIAEDESMSDEAEDAAAEIRDKLVEELKKAKDASKEEKKKIVEEKSKELIEKLKKLS

target: GABARAP, O95166; experiment: median log2 fold change of GCK-ALFA target abundance (FLAG IP / Myc IP barcode read proportion) (log2 ratio); each designed protein is fused to an ALFA-tag nanobody in HEK293 cells to bring the named protein to FLAG-tagged glucokinase (GCK); Myc marks an untargeted standard; higher = target protein stabilised (more abundant); settings: target protein: 3xFLAG-MCP-GCK-ALFA reporter; HEK293 landing pad (RPLP)
Method in brief: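 An ALFA-nanobody-fused binder library was recombined into HEK293 landing-pad cells and induced with 2 μg mL^−1 doxycycline. Cells were transfected with a plasmid expressing a FLAG-tagged target and a Myc-tagged standard. After 48 h, lysates underwent anti-FLAG and anti-Myc immunoprecipitation, and circular RNA barcodes were reverse transcribed, amplified and sequenced. Target abundance is the per-binder median log2 ratio of FLAG to Myc barcode read proportions. Barcodes needed ≥10^−7 proportion in both replicates, binders ≥3 barcodes per replicate, and a 10^−6 pseudocount was added; the two replicates were pooled.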

Sequence of GABARAP, O95166 (O95166 whole entry, the tested form may be a part): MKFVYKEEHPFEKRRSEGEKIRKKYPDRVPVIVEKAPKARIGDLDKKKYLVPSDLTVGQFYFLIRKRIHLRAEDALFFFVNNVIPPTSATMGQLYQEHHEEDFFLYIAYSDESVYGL

Row | Binder | median log2 fold change
1 | B1 | -0.316
2 | B2 | -0.666
3 | B3 | -0.259
4 | B4 | 0.184
5 | B5 | -0.0498
6 | B6 | 0.161
7 | B7 | -0.0441
8 | B8 | -0.159
9 | B9 | -0.882
10 | B10 | 0.207
11 | B11 | -0.00271
12 | B12 | 0.0176
13 | B13 | 0.0811
14 | B14 | -0.742
15 | B15 | 0.0301
16 | B16 | -0.254
17 | B17 | -0.203
18 | B18 | -0.242
19 | B19 | -0.698
20 | B20 | -0.128
21 | B21 | -1.21

Row | Binder | median log2 fold change
22 | B22 | -0.00871
23 | B23 | 0.242
24 | B24 | -0.232
25 | B25 | -1.27
26 | B26 | 0.248
27 | B27 | -0.305
28 | B28 | 0.314
29 | B29 | -0.631
30 | B30 | 0.119
31 | B31 | -0.61
32 | B32 | 0.229
33 | B33 | -1.11
34 | B34 | 0.298
35 | B35 | 0.117
36 | B36 | 0.341
37 | B37 | 0.169
38 | B38 | 0.225
39 | B39 | -0.331
40 | B40 | -0.299
41 | B41 | -0.6
42 | B42 | 0.404
